The values that follow come from PubChem BioAssay (NCI).

The structures appear in SMILES notation. This is part of a sample that, as a whole, favours compounds with a hit. Of some 83,000 tested, about 20% had one in any assay.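 Values shown are percent growth following 48 h exposure of cells in 96-well plates to a single concentration of compound; below 10 was considered active.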 The source made the active and inactive calls.

The assay concerns MDA-MB-468 breast. Kind of assay: NCI-60 one-dose screen, 48 h (100 = growth as untreated, 0 = no growth, -100 = all killed). The conditions noted are these: 10 µM unless noted.
As for `COC(=O)c1c2c(c(C)[n+]([O-])c1C)C(=O)C=C(NCc1ccc(F)cc1)C2=O`, the growth was -67% (active).
With `Oc1c(C(Nc2ccccn2)c2cccc(Oc3ccccc3)c2)ccc2cccnc12` (stereo unspecified), the growth is -79.2% (active).
On to `Nc1nc(N)c2cc(CNc3ccc(C(=O)NC(CC(=O)O)C(=O)O)cc3)ccc2n1` (stereo unspecified), for which the growth is 61.4% (inactive).
In the case of `CCOc1ccccc1/C=N/Nc1nc2ccccc2o1` it was 28.1% (inactive); in that of `CCOC(=O)n1cc(-c2nonc2-c2cn(C(=O)OCC)c3ccc(Br)cc23)c2ccccc21`, 85.9% (inactive).
Regarding `CC(=O)Nc1nc(C)c(C(=O)N/N=C/N2CCOCC2)s1`, the growth is 116% (inactive).
For the molecule `COC(=O)c1cnc2c(c1)Oc1ccc(Cl)cc1-c1cc(C)nn1-2`, the growth was 92% (inactive).
`C=C1C(=O)O[C@H]2[C@H]1CC/C(CNC(=O)Cc1c[nH]c3ccccc13)=C\CC[C@@]1(C)O[C@@H]21`: the growth was -79.9% (active).
Consider `CN[C@@H]1C[C@H]2O[C@@](C)([C@@H]1OC)n1c3ccccc3c3c4c(c5c6ccccc6n2c5c31)C(=O)N[C@H]4O`, for which the growth is -56.3% (active).
Consider `N#C/C(=C\c1ccc(Br)cc1)n1nnc2ccccc21`, for which the growth was 6.92% (active).
With `CCOC(=O)/C=C1\S/C(=N\Nc2cc(=O)[nH]c3ccc(Br)cc23)N(c2ccccc2)C1=O` the figure was 56.1% (inactive).
